Assay outcomes: PubChem BioAssay, several laboratories
A selection: hits, their analogues and other compounds. The true share with any hit is near 2.9%.
PGE2 EP2 inh: human EP2 receptor antagonists, primary screen, TR-FRET cAMP, C6 glioma cells | C6 glioma cells expressing human EP2; cells stimulated with saturating PGE2 | inhibition, % at 25 µM | hit rate 0.52% among 260,000 | Prostaglandin E2 receptor EP2 subtype (Homo sapiens), P43116;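 active = percent inhibition above 40 after rounding to a whole number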;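 note: rat C6 glioma host cells with rolipram phosphodiesterase inhibitor present; the protocol text gives 20 µM as final concentration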
Rev-erbA mod: modulators of Rev-erb alpha DNA binding, primary screen, biochemical, FITC-DNA, fluorescence polarization, uHTS | Rev-erbα–FITC-DNA binding, 90 min | activity, % at 10 µM | hit rate 0.79% among 370,000 | AID 1259318, 2017;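 active = activity above about 14%, limit read from the data; passing the limit was not always enough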;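 note: 0% = DMSO wells with 35 nM protein and 100% = DMSO wells with 750 nM protein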
Target sequence (P20393 whole entry, looked up): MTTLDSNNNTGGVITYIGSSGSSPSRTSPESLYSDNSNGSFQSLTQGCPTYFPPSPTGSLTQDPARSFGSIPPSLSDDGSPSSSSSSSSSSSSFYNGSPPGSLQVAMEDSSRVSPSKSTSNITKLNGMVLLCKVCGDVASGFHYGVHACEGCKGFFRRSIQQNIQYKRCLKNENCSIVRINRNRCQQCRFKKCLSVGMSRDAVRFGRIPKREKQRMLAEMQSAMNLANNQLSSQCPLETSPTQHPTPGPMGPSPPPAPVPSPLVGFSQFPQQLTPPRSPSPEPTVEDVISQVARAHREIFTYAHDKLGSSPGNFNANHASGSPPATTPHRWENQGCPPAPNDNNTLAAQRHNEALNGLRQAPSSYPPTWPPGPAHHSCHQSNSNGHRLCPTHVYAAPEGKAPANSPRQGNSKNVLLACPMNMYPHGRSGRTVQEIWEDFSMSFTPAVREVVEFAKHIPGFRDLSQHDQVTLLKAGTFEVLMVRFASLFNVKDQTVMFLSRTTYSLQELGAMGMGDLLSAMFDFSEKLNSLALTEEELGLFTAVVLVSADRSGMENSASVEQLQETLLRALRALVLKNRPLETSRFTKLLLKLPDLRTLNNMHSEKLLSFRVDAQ
EP2 modulator: EP2 receptor modulators, cAMP readout, primary screen, cell-based, HTRF cAMP, PGE2 stimulation | Prostaglandin E2 receptor EP2 subtype (Homo sapiens), P43116 | EP2-expressing cells, cAMP HTRF FRET, PGE2 co-stimulation | induction, % at 25 µM | hit rate 0.83% among 260,000;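 active = compounds whose cAMP rise, as percent of the full-agonist control response, exceeds 60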;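 note: rat C6 glioma line stably carrying human EP2 under a CMV promoter; the protocol text gives 20 µM as final concentration; 100% = response of wells given 1 µM PGE2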
PG9 Ab binder: binders of HIV-1 gp120 antibody PG9, primary screen, biochemical, TR-FRET; HIV-1 gp120 / PG9 antibody interaction; TR-FRET gp120-PG9 antibody binding; inhibition, % at 6.7 µM; hit rate 0.43% among 360,000; AID 624416, 2012; in the data active = inhibition above about 8.5%
SKN-1 inh: suppressors of acrylamide-induced Pgst-4::GFP reporter in worms, primary screen, SKN-1 inhibitor project, whole organism, uHTS, GFP/RFP fluorescence ratio, strain VP596; C. elegans VP596 Pgst-4::GFP/RFP ratio, 24 h; hit rate 0.49% among 360,000; inhibition, % at 21.8 µM;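 active = interference check ratio from 0.5 to 1.5 plus GFP to RFP signal ratio inhibition reaching or exceeding a fixed threshold, cut at about 30% in these data, passing the limit was not always enough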
RAM inhibit: inhibitors of the yeast RAM network, primary screen, dse1pr::URA3 reporter, 5-FOA selection | S. cerevisiae dse1pr::URA3 reporter, 5-FOA growth OD615, 2 d; analog-sensitive cbk1-as2 kinase mutant strain | inhibition, % at 50 µM | hit rate 1.8% among 190,000;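 active = inhibition above a set limit, 3 SD over mean compound inhibition, cut at about 8.4% in these data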;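 note: 0% = DMSO-only wells with no growth and 100% = 10 µM 1-NA-PP1 full growth; inhibition rescues growth on 5-FOA so higher OD means more RAM inhibition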
Numbers without * were called inactive; ! = a repeat was not active.

Results for O=[N+]([O-])c1ccc(N2CCC(=NOCc3ccc(Cl)cc3)CC2)cc1 ?
PGE2 EP2 inh: 4; Rev-erbA mod: 6; EP2 modulator: -22; PG9 Ab binder: 1; SKN-1 inh: 14; RAM inhibit: 11*

How did CCCC(=O)N1CCN(c2ccc(NC(=O)c3ccc(OC)cc3)cc2)CC1 do in these assays?
PGE2 EP2 inh: 11; EP2 modulator: -16

Results for COc1ccc2[nH]c3c4c(ccc3c2c1)C(=O)C=CC4=O ?
PGE2 EP2 inh: 5; Rev-erbA mod: -3; EP2 modulator: -38; PG9 Ab binder: 10*; SKN-1 inh: 9

How did Cc1ccc(S(=O)(=O)/C(C#N)=C/c2ccccc2OCc2ccccc2)cc1 do in these assays?
PGE2 EP2 inh: 4; Rev-erbA mod: 5; EP2 modulator: 32; PG9 Ab binder: 0; SKN-1 inh: 7; RAM inhibit: 8.6*

What do the screens show for `Oc1ccc(N=Nc2ccc(Br)cc2)c(O)c1`?
PGE2 EP2 inh: 28; Rev-erbA mod: 8; EP2 modulator: -36; PG9 Ab binder: -2; SKN-1 inh: 10

What do the screens show for `O=C(NCc1ccc(C(F)(F)F)cc1)c1ccc(-c2ccc(F)c(F)c2)c2ccoc12`?
Rev-erbA mod: 3; PG9 Ab binder: -1; SKN-1 inh: -2

Results for COc1ccc(NC(=O)CCSc2ccc(C)cc2)cc1S(=O)(=O)Nc1ccccc1Cl ?
PGE2 EP2 inh: 3; Rev-erbA mod: -2; EP2 modulator: -15; PG9 Ab binder: 1; SKN-1 inh: -5; RAM inhibit: 8.8*

Results for O=[N+]([O-])c1ccc2nc(-c3ccccc3)oc2c1 ?
PGE2 EP2 inh: 9; Rev-erbA mod: 7; EP2 modulator: 0; PG9 Ab binder: -1; SKN-1 inh: 42*; RAM inhibit: 2

What do the screens show for `Cc1ccc(CNc2ccc3c(c2)OCO3)cc1`?
PGE2 EP2 inh: 9; EP2 modulator: 32; SKN-1 inh: 5; RAM inhibit: 1

Results for COC(=O)c1c(NC(=O)c2cc3ccccc3o2)sc2c1C(C(=O)OC)CC2 (configuration not stated) ?
PGE2 EP2 inh: 9; EP2 modulator: 31

What do the screens show for `O=C(COc1ccc(S(=O)(=O)N2CCCC2)cc1)Nc1cc(Cl)ccc1Cl`?
PGE2 EP2 inh: 6; EP2 modulator: 12

Results for Cc1ccc(C(C(=O)NC2CCCC2)N(C(=O)Cc2cccs2)c2ccccc2F)o1 (configuration not stated) ?
PGE2 EP2 inh: 7; EP2 modulator: 17

What do the screens show for `Cc1nc2c(c(=O)[nH]1)CN(C(=O)c1cc(-c3ccc(C)o3)[nH]n1)CC2`?
PGE2 EP2 inh: 5; EP2 modulator: -45

What do the screens show for `CCOC(=O)C(C(=O)OCC)C(C)(C)/C(C)=N\Nc1ccc([N+](=O)[O-])cc1[N+](=O)[O-]`?
PGE2 EP2 inh: 7; Rev-erbA mod: -1; EP2 modulator: 10; PG9 Ab binder: -1; SKN-1 inh: 4; RAM inhibit: 9.0*

Results for COC(=O)C1(C)CCc2cc(OC)ccc2C1=O (configuration not stated) ?
PGE2 EP2 inh: 7; Rev-erbA mod: 3; EP2 modulator: -12; PG9 Ab binder: 1; SKN-1 inh: 2; RAM inhibit: 3

What do the screens show for `Cc1cccc(Cn2c(Sc3nc(C)cs3)nc3c2c(=O)[nH]c(=O)n3C)c1`?
PGE2 EP2 inh: 3; Rev-erbA mod: 1; EP2 modulator: 35; PG9 Ab binder: 0; SKN-1 inh: 40*; RAM inhibit: 4

Results for CC1CCN(C(=O)C2CCN(S(C)(=O)=O)CC2)CC1 ?
PGE2 EP2 inh: 7; EP2 modulator: -8

What do the screens show for `O=C(Nc1nc2c(s1)CCc1ccccc1-2)c1ccco1`?
PGE2 EP2 inh: 8; Rev-erbA mod: 3; EP2 modulator: -19; PG9 Ab binder: 0; SKN-1 inh: 41*; RAM inhibit: 4

Results for Fc1ccccc1/C=C/c1ccc2ccccc2n1 ?
PGE2 EP2 inh: 5; Rev-erbA mod: -1; EP2 modulator: 11; PG9 Ab binder: 1; SKN-1 inh: 88*; RAM inhibit: 2

How did Cc1ccc(/C=C/C(=O)O)cc1S(=O)(=O)Nc1ccc2c(c1)OCO2 do in these assays?
PGE2 EP2 inh: 10; Rev-erbA mod: -2; EP2 modulator: 19; PG9 Ab binder: -5; SKN-1 inh: 1; RAM inhibit: 8.8*

How did CCOC(=O)c1cc(CC)sc1NC(=O)C(c1ccccc1)c1ccccc1 do in these assays?
PGE2 EP2 inh: 16; Rev-erbA mod: 1; EP2 modulator: 38; PG9 Ab binder: -2; SKN-1 inh: 6; RAM inhibit: 9.3*

What do the screens show for `CCCCC/C(=N\NC(=O)Nc1ccccc1)c1ccccc1`?
PGE2 EP2 inh: 11; Rev-erbA mod: 8; EP2 modulator: 20; PG9 Ab binder: 1; SKN-1 inh: -7; RAM inhibit: 9.5*

What do the screens show for `CCCCCCCCCCC(=O)NNC(=O)c1c(O)c2ccccc2n(CC)c1=O`?
PGE2 EP2 inh: 4; EP2 modulator: 8; RAM inhibit: 8.8*

Results for O=C(NCc1ccccc1)C1=C[C@H](C2CCCCC2)C[C@H](OCc2ccc(CO)cc2)O1 ?
PGE2 EP2 inh: 11; Rev-erbA mod: -2; EP2 modulator: 4; PG9 Ab binder: 0; SKN-1 inh: 3; RAM inhibit: 11*

Results for CC1CCN(c2nc3c(c(=O)[nH]2)CCN(Cc2ccccc2F)C3)CC1 ?
EP2 modulator: -14

What do the screens show for `CCCCn1nc2cc(C(=O)NCCc3ccc(C)cc3)ccc2c1OCC`?
PGE2 EP2 inh: 11; Rev-erbA mod: -3; EP2 modulator: -33; PG9 Ab binder: 1; SKN-1 inh: 12; RAM inhibit: 1

How did COc1ccc(-c2nc(-c3ccc(C)nc3OC)no2)cc1 do in these assays?
PGE2 EP2 inh: 4; EP2 modulator: -20

What do the screens show for `Cc1oc(C)c2c(=O)ccc3c(c12)OC(N)=C(C#N)C3c1ccccc1Cl` (configuration not stated)?
PGE2 EP2 inh: 16; Rev-erbA mod: 8; EP2 modulator: 23; PG9 Ab binder: -2; SKN-1 inh: 19; RAM inhibit: 8.8*

How did COCc1cc(N2CCN(C(=O)OC(C)(C)C)C[C@@H]2C)ccc1Br do in these assays?
Rev-erbA mod: -6; PG9 Ab binder: -2

How did CN1CCc2ccccc2[C@H]1Cc1ccccc1NC(=O)c1sc2ccccc2c1Cl do in these assays?
PGE2 EP2 inh: 42*; EP2 modulator: 45
